Laboratory results reported in PubChem BioAssay (NCATS).
Values without a mark were called inactive. Inconclusive results are not listed. Entries that show only a call come without a potency. Active and inactive are the calls of the source. Unless noted, calls come from the whole dose curve; as a rule, active = well fitted curve in the direction sought with a large enough effect; inconclusive = small, poorly fitted or top-dose-only effect, or another doubt; inactive = no such curve, though single readings can be large; an effect the other way counts as inactive or inconclusive.

Key:
[1] = molecular target: Beta-2 adrenergic receptor (Homo sapiens) (UniProt P07550); assay: qHTS validation assay of beta-arrestin-biased ligands of beta2-adrenergic receptor (AID 485366)
Beta-2 adrenergic receptor (Homo sapiens), sequence (P07550 whole entry, looked up): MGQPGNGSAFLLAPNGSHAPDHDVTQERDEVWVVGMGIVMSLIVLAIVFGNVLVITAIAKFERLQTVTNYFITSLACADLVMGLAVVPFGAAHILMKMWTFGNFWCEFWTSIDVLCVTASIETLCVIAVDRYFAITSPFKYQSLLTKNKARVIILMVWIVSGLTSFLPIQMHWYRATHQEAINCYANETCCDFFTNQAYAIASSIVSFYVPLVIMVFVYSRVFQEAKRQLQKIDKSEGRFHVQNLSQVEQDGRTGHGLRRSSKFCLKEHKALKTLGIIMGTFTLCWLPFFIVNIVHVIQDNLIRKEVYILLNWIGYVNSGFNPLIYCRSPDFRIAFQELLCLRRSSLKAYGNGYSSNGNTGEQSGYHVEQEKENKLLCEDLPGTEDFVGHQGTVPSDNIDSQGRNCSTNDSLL
Method in brief: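 qHTS, Tango cells, 1500 cells/well, DMEM + 1% FBS. Cpd 18 hr at 37 degrees C. Luciferin/ATP/CoA detection mix, 15 min RT, luminescence read. %Activity from corrected signal; CRC fit, curve class.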

[2] = Quantitative high throughput screen for delayed death inhibitors of the malarial parasite plastid, 96 hour incubation (AID 488745);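 note: luciferase-expressing P. falciparum in erythrocytes at 2% hematocrit and 0.1% parasitemia; series mostly up to about 29 µM; nearly all actives have a fitted effect of over 70% in size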
Method in brief: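 Luciferase-expressing P. falciparum, infected RBCs 2% Hct/0.1% parasitemia (final); 96 h cpd exposure, 37 C, 5% CO2; RPMI 1640 + 0.5% Albumax, bicarbonate, gentamycin. Readout: luminescence loss = growth inhibition.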

[3] = molecular target: Thioredoxin reductase 1, cytoplasmic (Rattus norvegicus) (UniProt O89049); assay: qHTS Assay for Substrates of Mammalian Selenoprotein Thioredoxin Reductase 1 (TrxR1) (AID 488772);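 note: series mostly up to about 57 µM; a drop in NADPH fluorescence below the no-compound background marks a TrxR1 substrate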
Thioredoxin reductase 1, cytoplasmic (Rattus norvegicus), sequence (O89049 whole entry, looked up): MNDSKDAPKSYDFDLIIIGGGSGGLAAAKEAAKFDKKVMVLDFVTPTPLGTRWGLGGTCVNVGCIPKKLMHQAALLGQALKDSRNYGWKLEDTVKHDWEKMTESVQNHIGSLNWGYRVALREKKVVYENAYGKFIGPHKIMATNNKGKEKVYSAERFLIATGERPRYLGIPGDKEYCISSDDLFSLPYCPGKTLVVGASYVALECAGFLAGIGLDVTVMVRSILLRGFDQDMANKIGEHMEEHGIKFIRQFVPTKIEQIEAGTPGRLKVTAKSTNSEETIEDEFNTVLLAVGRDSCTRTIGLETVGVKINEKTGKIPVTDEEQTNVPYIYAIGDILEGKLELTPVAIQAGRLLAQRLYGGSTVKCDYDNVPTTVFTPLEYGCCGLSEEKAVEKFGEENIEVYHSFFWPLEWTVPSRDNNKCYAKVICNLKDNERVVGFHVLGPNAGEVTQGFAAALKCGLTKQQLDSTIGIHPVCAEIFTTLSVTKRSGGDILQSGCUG
Method in brief: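 In this dual-purpose format, potential substrates are identified from the first fluorescence read after selenite addition, not from the 8-minute delta. Rat enzyme is preincubated with NADPH and then with compound at ~22 deg C.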

[4] = molecular target: Thioredoxin reductase 1, cytoplasmic (Rattus norvegicus) (UniProt O89049); assay: qHTS Assay for Inhibitors of Mammalian Selenoprotein Thioredoxin Reductase 1 (TrxR1) (AID 488773); conditions: Potency: inhibition;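 note: drop in NADPH fluorescence over an 8 min run after selenite addition; series mostly up to about 57 µM; nearly all actives have a fitted effect of over 40% in size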
Method in brief: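 Inhibition is scored from the loss of NADPH fluorescence between first and last reads of an 8-min kinetic run. Selenite (400 uM) was the substrate, added after 15 min compound preincubation at room temperature.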

[5] = molecular target: Flap endonuclease 1 (Homo sapiens) (UniProt P39748); assay: qHTS Validation Assay for the Inhibitors of Human Flap endonuclease 1 (FEN1) (AID 488816)
Flap endonuclease 1 (Homo sapiens), sequence (P39748 whole entry, looked up): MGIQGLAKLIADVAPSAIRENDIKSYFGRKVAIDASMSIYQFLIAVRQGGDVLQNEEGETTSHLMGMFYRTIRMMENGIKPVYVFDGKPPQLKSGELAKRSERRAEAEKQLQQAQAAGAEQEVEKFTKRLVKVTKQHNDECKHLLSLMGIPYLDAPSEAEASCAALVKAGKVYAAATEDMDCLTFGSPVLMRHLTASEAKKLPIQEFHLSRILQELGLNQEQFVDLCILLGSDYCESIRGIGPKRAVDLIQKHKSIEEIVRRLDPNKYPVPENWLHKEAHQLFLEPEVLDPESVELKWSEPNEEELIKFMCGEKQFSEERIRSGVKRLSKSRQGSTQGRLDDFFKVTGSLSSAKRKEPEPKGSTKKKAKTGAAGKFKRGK
Method in brief: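 qHTS format: compounds and 10 nM FEN1 incubated 15 min at room temperature before adding 50 nM substrate. Cleavage followed by reads at 0 and 15 min; normalized data fitted to a four-parameter Hill curve.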

[6] = molecular target: M-phase phosphoprotein 8 (Homo sapiens) (UniProt Q99549); assay: qHTS Validation Assay for Inhibitors for MPP8 Chromodomain Interactions with Methylated Histone Tails (AID 488949);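 note: AlphaScreen signal from MPP8 chromodomain bound to biotinylated H3K9me3 peptide; top concentration of the series differs between compounds; nearly all actives have a fitted effect of over 55% in size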
M-phase phosphoprotein 8 (Homo sapiens), sequence (Q99549 whole entry, looked up): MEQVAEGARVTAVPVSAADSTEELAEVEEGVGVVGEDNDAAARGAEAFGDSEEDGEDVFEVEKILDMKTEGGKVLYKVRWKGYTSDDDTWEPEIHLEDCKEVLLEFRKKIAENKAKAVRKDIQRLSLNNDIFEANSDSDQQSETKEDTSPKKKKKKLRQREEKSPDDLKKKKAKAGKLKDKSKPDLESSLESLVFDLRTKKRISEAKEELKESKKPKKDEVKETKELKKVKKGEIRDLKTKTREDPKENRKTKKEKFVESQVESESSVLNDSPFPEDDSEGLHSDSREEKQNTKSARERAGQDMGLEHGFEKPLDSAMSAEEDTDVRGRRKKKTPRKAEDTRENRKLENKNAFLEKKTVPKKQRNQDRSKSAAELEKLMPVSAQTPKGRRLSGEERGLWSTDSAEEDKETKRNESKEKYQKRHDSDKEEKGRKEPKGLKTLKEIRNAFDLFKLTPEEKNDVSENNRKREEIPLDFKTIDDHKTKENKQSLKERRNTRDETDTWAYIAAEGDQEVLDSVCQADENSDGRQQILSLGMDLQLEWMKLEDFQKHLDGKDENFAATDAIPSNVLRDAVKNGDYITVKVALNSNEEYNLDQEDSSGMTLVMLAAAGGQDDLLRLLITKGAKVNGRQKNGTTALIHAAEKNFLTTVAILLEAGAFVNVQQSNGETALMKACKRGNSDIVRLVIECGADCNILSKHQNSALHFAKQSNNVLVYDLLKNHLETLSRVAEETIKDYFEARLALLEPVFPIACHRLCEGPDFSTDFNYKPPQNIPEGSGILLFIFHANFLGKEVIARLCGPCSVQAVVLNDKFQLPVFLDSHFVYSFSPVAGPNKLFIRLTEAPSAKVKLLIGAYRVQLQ
Method in brief: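 MPP8 (50 nM) was preincubated with biotinylated H3(1-18)K9me3 peptide (50 nM) in PBS pH 7.4, 0.01% Tween-20 for 30 min at room temperature, then with compounds for 30 min; binding was detected by AlphaScreen.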

[7] = molecular target: Chromobox protein homolog 1 (Homo sapiens) (UniProt P83916); assay: qHTS Validation Assay for Inhibitors of HP1-beta Chromodomain Interactions with Methylated Histone Tails (AID 488953);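 note: loss of AlphaScreen luminescence from HP1-beta binding biotinylated H3K9me3 peptide; series mostly up to about 110 µM; nearly all actives have a fitted effect of over 50% in size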
Chromobox protein homolog 1 (Homo sapiens), sequence (P83916 whole entry, looked up): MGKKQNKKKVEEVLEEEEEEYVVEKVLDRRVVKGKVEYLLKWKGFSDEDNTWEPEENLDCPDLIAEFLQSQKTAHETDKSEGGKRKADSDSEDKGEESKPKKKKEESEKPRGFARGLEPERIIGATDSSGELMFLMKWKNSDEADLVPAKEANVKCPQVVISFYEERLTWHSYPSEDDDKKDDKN
Method in brief: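 AlphaScreen proximity readout: streptavidin donor and Ni-chelate acceptor beads, 10 ug/mL final, 30 min dark, RT. Complex of 50 nM HP1-beta and 50 nM b-H3(1-18)K9me3 formed 30 min, then compound-treated 30 min; PBS pH 7.4/0.01% Tween-20.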

[8] = molecular target: Methanococcus maripaludis chaperonin (MmCpn) (UniProt Q6LX38); assay: High-Throughput Screening for Modulators of Cytosolic Chaperonin Activity: MmCpn Primary Screen (AID 488978);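 note: 50 nM MmCpn enzyme hydrolysing 30 µM ATP at 37 °C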
Methanococcus maripaludis chaperonin (MmCpn), sequence (Q6LX38 1-543): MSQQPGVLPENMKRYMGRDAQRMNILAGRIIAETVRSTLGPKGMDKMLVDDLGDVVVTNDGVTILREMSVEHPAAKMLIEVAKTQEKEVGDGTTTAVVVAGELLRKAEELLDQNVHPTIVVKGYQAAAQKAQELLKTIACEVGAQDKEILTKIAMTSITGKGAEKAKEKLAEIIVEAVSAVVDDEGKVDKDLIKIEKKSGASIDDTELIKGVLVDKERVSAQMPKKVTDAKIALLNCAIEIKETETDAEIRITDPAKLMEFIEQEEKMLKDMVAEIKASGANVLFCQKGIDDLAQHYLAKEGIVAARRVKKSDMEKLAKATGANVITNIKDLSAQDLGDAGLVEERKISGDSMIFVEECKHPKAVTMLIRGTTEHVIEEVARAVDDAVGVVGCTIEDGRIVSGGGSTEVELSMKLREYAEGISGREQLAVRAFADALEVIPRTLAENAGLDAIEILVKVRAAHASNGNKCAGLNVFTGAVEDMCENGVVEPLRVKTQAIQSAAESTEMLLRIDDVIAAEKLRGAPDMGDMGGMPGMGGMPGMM
Method in brief: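 MmCpn (50 nM final) was preincubated with compound 5 min at RT, then 30 uM ATP (final) was added and the reaction ran 10 min at 37C. ADP produced was detected by Transcreener HTRF (ex 320 nm; em 590/665 nm).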

[9] = molecular target: Transient receptor potential cation channel subfamily V member 1 (Homo sapiens) (UniProt Q8NER1); assay: HTS Assay for Compounds that Act as Enhancers of the Vanilloid Receptor 1 (AID 488979)
Method in brief: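 Calcium influx kinetics via Fluo-8 (480/520 nm) in TRPV1-expressing cells, 2000/well cultured overnight at 35.5C. Compound-alone read 3 min (agonist phase), followed by EC20 capsaicin challenge for 2 min (enhancer phase).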

[10] = molecular target: Thyrotropin receptor (Homo sapiens) (UniProt P16473); assay: qHTS Assay for Antagonists of the Thyroid Stimulating Hormone Receptor (AID 488980); note: series mostly up to about 58 µM
Thyrotropin receptor (Homo sapiens), sequence (P16473 whole entry, looked up): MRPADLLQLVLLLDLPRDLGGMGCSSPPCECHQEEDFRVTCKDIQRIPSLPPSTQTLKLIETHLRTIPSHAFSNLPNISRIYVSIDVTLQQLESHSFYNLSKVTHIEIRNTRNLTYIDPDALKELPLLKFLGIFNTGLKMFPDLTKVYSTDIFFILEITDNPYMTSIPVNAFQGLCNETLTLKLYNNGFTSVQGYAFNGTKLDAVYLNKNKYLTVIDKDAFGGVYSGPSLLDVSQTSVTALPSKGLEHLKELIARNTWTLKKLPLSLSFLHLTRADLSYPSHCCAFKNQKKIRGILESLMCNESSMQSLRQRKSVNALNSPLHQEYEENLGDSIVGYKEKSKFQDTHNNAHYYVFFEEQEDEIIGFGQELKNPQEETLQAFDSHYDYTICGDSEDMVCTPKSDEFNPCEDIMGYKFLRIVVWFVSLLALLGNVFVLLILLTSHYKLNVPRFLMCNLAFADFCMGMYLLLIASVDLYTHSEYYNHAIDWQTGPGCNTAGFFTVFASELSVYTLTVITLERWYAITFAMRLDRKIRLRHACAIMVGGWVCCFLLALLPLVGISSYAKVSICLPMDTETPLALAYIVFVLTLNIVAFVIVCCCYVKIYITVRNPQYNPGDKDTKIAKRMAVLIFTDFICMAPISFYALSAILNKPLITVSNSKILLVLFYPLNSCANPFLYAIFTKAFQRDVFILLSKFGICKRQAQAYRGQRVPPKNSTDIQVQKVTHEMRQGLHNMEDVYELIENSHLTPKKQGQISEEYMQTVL
Method in brief: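 HEK293 cells transfected with human TSHR, suspended in HEPES-buffered HBSS with 70 uM RO 20-1724, were treated with compounds plus TSH at EC80 (4 nM final). cAMP was measured by competitive HTRF (cryptate anti-cAMP antibody, cAMP-d2 acceptor).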

[11] = molecular target: D(1A) dopamine receptor (Homo sapiens) (UniProt P21728); assay: HTS Assay for Allosteric Agonists of the Human D1 Dopamine Receptor: Primary Screen for Agonists (AID 488981)
D(1A) dopamine receptor (Homo sapiens), sequence (P21728 whole entry, looked up): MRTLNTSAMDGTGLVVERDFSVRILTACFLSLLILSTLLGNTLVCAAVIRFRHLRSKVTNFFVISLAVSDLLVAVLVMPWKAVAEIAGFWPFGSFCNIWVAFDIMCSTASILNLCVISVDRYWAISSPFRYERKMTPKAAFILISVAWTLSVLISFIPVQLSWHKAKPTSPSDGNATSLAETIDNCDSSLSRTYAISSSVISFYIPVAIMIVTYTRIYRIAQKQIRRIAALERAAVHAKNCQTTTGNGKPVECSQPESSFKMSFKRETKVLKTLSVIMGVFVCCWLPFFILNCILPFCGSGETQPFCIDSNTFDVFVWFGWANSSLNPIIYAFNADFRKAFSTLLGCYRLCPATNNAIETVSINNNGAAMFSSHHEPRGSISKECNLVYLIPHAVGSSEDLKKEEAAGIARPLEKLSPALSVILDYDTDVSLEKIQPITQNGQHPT
Method in brief: (§1)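 Calcium flux in an inducible, force-coupled HEK293 Trex D1 line (overnight at 30 C): agonist mode is the 180 s kinetic read after compound; potentiator mode is the following 180 s read after dopamine at EC20.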

[12] = molecular target: D(1A) dopamine receptor (Homo sapiens) (UniProt P21728); assay: HTS Assay for Allosteric Agonists of the Human D1 Dopamine Receptor: Primary Screen for Potentiators (AID 488982)
Method in brief: as §1

[13] = molecular target: D(1A) dopamine receptor (Homo sapiens) (UniProt P21728); assay: HTS Assay for Allosteric Agonists of the Human D1 Dopamine Receptor: Primary Screen for Antagonists (AID 488983);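 note: calcium flux response to an EC80 dopamine challenge measured with no-wash dye; nearly all actives have a fitted effect of over 65% in size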
Method in brief: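 Calcium flux readout, no-wash dye, inducible HEK293 T-REx D1 line (force-coupled). Compound added after 10 s baseline, 180 s kinetic read; then dopamine at EC80, further 180 s read.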

[14] = Validation screen for small molecules that induce genotoxicity in human embryonic kidney (HEK293T) cells expressing luciferase-tagged ELG1 (AID 493106)
Method in brief: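 qHTS format; 2,000 HEK293T ELG1-luc cells/well; 23 nL compound via pin tool; 16 hr, 37 °C/5% CO2; ONE-Glo, 30 min RT; luminescence read.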

[15] = molecular target: ATPase family AAA domain-containing protein 5 (Homo sapiens) (UniProt Q96QE3); assay: Validation screen for small molecules that inhibit ELG1-dependent DNA repair in human embryonic kidney (HEK293T) cells expressing luciferase-tagged ELG1 (AID 493107);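 note: cells co-treated with the DNA-damaging agent 5-fluorouridine alongside compound; series mostly up to about 46 µM; inhibitors lower the ELG1-luciferase luminescence signal; nearly all actives have a fitted effect of over 70% in size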
Method in brief: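 ELG1-luciferase HEK293T reporter; 5-fluorouridine + compound/DMSO, 16 hr, 37 °C, 5% CO2; ONE-Glo 30 min RT; luminescence read, qHTS format.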

[16] = molecular target: Thyrotropin-releasing hormone receptor (Homo sapiens) (UniProt P34981); assay: qHTS for Small Molecule Agonists and Allosteric Enhancers of Human TRH Receptor: Validation Screen for Agonists (AID 493127;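 active = calcium activation more than 3 SD above the typical response in the agonist read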;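 note: intracellular calcium rise by fluo-8 fluorescence before TRH EC20 addition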); conditions: TRH receptor agonist cell assay; at 2 µM; stronger effect = higher value
Thyrotropin-releasing hormone receptor (Homo sapiens), sequence (P34981 whole entry, looked up): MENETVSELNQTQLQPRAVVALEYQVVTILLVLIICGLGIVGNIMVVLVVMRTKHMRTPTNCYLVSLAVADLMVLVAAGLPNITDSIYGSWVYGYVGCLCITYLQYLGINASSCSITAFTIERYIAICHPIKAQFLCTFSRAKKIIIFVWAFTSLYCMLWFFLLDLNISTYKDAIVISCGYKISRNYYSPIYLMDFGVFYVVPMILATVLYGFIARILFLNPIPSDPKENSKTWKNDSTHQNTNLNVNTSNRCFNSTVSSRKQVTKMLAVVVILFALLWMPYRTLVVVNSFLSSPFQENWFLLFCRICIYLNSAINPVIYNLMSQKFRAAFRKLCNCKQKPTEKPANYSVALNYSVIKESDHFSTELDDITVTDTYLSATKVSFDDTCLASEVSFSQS
Method in brief: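 Read-out: intracellular calcium release measured kinetically by FDSS (fluo-8, ex 480/em 530 nm), 1 reading/s after a 10-cycle baseline. TRHR cells, 2000/well, cultured 18 h at 33.5C, dye-loaded at room temp. Compound-evoked positive calcium signal flags agonists.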

[17] = Quantitative high throughput screen for delayed death inhibitors of the malarial parasite plastid, 48 hour incubation (AID 488752); note: nearly all actives have a fitted effect of over 65% in size; note: potency is the fitted concentration of half-maximal effect
Method in brief: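 Luciferase-expressing P. falciparum in RBCs, 2% Hct, 0.1% parasitemia final; RPMI 1640 + 0.5% Albumax; 48 h, 37 C, 5% CO2; luminescence readout, signal drop = growth inhibition.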

[18] = molecular target: ATP-dependent 6-phosphofructokinase (Trypanosoma brucei brucei) (UniProt O15648); assay: qHTS Assay to Find Inhibitors of T. brucei phosphofructokinase: hit validation (AID 492961);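 note: luminescence reports ADP formed as PFK phosphorylates fructose-6-phosphate with ATP; series mostly up to about 51 µM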
ATP-dependent 6-phosphofructokinase (Trypanosoma brucei brucei), sequence (O15648 whole entry, looked up): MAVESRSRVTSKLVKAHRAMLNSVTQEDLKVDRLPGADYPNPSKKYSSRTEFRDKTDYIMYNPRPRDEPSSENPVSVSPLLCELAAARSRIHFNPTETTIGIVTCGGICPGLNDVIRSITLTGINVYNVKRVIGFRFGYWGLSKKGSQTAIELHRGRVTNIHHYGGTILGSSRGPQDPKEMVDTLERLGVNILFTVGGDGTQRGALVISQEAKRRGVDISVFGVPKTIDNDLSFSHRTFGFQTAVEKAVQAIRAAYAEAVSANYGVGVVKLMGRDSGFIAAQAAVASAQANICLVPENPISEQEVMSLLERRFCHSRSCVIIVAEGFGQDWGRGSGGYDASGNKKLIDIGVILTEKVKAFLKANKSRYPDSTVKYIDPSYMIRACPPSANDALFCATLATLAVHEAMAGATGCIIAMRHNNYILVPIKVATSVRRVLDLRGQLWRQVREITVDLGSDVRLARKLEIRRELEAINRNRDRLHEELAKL
Method in brief: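 Measures ADP output of PFK (1.25 nM) at 0.1 mM ATP, 0.5 mM F6P, pH 8.0 TEA buffer with 5 mM MgCl2. No-enzyme wells define full inhibition; uninhibited enzyme wells define zero.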

| Compound | outcome [1] | Potency [2] | outcome [3] | Potency [4] | Potency [5] | Potency [6] | Potency [7] | outcome [8] | outcome [9] | outcome [10] | Potency [11] | Potency [12] | Potency [13] | Potency [14] | Potency [15] | activation [16] | Potency [17] | outcome [18] |
| --- | --- | --- | --- | --- | --- | --- | --- | --- | --- | --- | --- | --- | --- | --- | --- | --- | --- | --- |
| N[C@@H](CCCC(=O)O)C(=O)O | inactive | inactive | inactive | inactive | inactive | inactive | inactive | inactive | inactive | inactive | inactive | inactive | inactive | inactive | inactive | 0.75% |  |  |
| O=c1ccc2c(OCCCCc3ccccc3)c3ccoc3cc2o1 | inactive |  | inactive | inactive | inactive | inactive | inactive | inactive | inactive | inactive |  | inactive | inactive | inactive | inactive | -9.69% | inactive |  |
| N=C(N)c1ccc(OCCCCCOc2ccc(C(=N)N)cc2)cc1 (tested in a mixture with another compound) | inactive |  | inactive | inactive | inactive | inactive |  | inactive | inactive | inactive | inactive | inactive | inactive | inactive |  | 1.31% | 0.185 µM (active) |  |
| N[C@@H](CS(=O)O)C(=O)O | inactive | inactive | inactive |  | inactive | inactive | inactive | inactive | inactive | inactive | inactive | inactive |  | inactive | inactive | 0.688% |  |  |
| O=C(O)C1CCNCC1 | inactive | inactive | inactive | inactive | inactive | inactive | inactive | inactive | inactive | inactive | inactive | inactive | inactive | inactive | inactive | -0.188% |  |  |
| O=C(O)[C@H]1NCCC[C@H]1C(=O)O | inactive | inactive | inactive | inactive | inactive | inactive | inactive | inactive | inactive | inactive | inactive | inactive | inactive | inactive | inactive | -0.188% |  |  |
| CCCCCCCCCC[Si](C)(C)CCC(=O)NC(Cc1ccc(C)cc1)c1ccccc1 (stereo unspecified) | inactive | inactive | inactive | inactive |  | inactive |  | inactive | inactive | inactive |  | inactive |  | inactive | inactive | 0.812% |  |  |
| C[C@@]1(C2CCCC2)Cc2cc(OCC(=O)O)c(Cl)c(Cl)c2C1=O | inactive |  | inactive | inactive |  | inactive | inactive | inactive | inactive | inactive | inactive | inactive | inactive | inactive | inactive | 1.25% | inactive |  |
| CC1CCN(CC[C@H]2CCCN2S(=O)(=O)c2cccc(O)c2)CC1 | inactive | inactive | inactive | inactive | inactive | inactive | inactive | inactive | inactive | inactive | inactive | inactive | inactive | inactive | inactive | 2.44% |  |  |
| O=C1C2C=CC=CC2=NC(=S)N1CCN1CCC(=C(c2ccc(F)cc2)c2ccc(F)cc2)CC1 (stereo unspecified) | inactive | inactive | inactive |  | inactive |  |  | inactive | inactive | inactive | inactive | inactive |  | inactive | inactive | -4.38% |  |  |
| O=c1cc(-c2ccccc2)[nH]c2nc(Cl)ccc12 | inactive | inactive | inactive | inactive |  |  |  | inactive | inactive | inactive | inactive | inactive | inactive | inactive |  | -0.438% |  |  |
| NC(=O)CC[C@H](N)C(=O)O | inactive |  | inactive | inactive | inactive | inactive | inactive | inactive | inactive | inactive |  | inactive | inactive | inactive |  | -0.625% | inactive |  |
| CC(O)C(O)[C@H]1CNc2nc(N)[nH]c(=O)c2N1 (stereo partly specified) | inactive |  | inactive | inactive | inactive | inactive |  | inactive |  |  | inactive | inactive | inactive | inactive | inactive |  |  | inactive |
| CCCCCCCCCC(=O)NC(CN1CCOCC1)[C@H](O)c1ccccc1 (stereo partly specified) | inactive |  | inactive | inactive | inactive | inactive | inactive | inactive |  | inactive |  |  | inactive | inactive | inactive | 0.812% |  |  |
